Reference: PubChem BioAssay AID2315 (National Center for Advancing Translational Sciences (NCATS), 2010)
Several values for one entry are separate records, joined by “and”; a condition that tells them apart may be missing. Equal values may be shown once. Screen size: about 290,000 compounds; about 27,000 (9.3%) were called active. Rule as the data show it: active = inhibition mostly above about 28% (no sharp cut-off); inactive = mostly below about 43%. This excerpt belongs to a sample that is enriched for actives.

Assay: A qHTS for Small Molecule Inhibitors of Shiga Toxin; also: 0% is about no effect
Conditions: Vero cells, Shiga toxin protein synthesis inhibition reporter; at 38.7 µM, active compounds read high

| Structure (SMILES) | inhibition |
| --- | --- |
| COc1cc2c(cc1OC)CN(CC(=O)Nc1ccc(F)cc1)CC2 | -6.84% (inactive) |
| c1ccc2sc(NN=C3CCCC3)nc2c1 | 72.4% (active) |
| CCOc1ccc(NC(=O)c2ccc(NC(=O)C3CCCO3)cc2)cc1 (configuration not stated) | 0.828% (inactive) |
| CC(=C/c1ccccc1)/C=N/NC(=O)c1cc(C)oc1C | 0% (inactive) |
| O=c1[nH]c(CSc2ccccc2)nc2c1oc1ccccc12 | 12.7% (inactive) |
| COc1ccc(S(=O)(=O)N(C)CC(=O)Nc2ccc3c(c2)OCCO3)cc1OC | 24.6% (inactive) |
| Oc1ccc(-c2c(-c3ccccc3)nn3c(C(F)(F)F)cc(C(F)(F)F)nc23)cc1 | -10.8% (inactive) |
| CC(=O)Nc1cccc(-c2cnc3ccccc3n2)c1 | 116% (inactive) |
| CCNc1c(NS(=O)(=O)c2ccc(C3CCCCC3)cc2)c(=O)oc2ccccc12 | -11.4% (inactive) |
| COc1cc(/C(=C/c2ccccc2)c2ccccc2)c2c(c1)oc1ccccc12 | -7.7% (inactive) |
| CCCCN(CC)CCNC(=O)CCNC(=O)Cn1ccc2ccccc2c1=O | -4.87% (inactive) |
| COc1ccc(Cl)cc1NC(=O)CCS(=O)(=O)c1ccc(Br)cc1 | -3.47% (inactive) |
| CCN1C(=NCC(C)C)N[C@@H](CCc2ccccc2)[C@H](C(=O)NCC(C)C)[C@H]1C | -2.89% (inactive) and 9.38% (inactive) |
| CCn1nc(C)c(CNC(=O)C2CCC(=O)N(Cc3cccc(F)c3)C2)c1C (configuration not stated) | -13.2% (inactive) |
| CCOC(=O)c1cc(OC(=O)c2ccccc2Cl)n(-c2ccccc2)n1 | 35.8% (inactive) |
| O=C(Cc1ccc(Br)cc1)N1CCN(c2ccccn2)CC1 | 45.9% (active) |
| COc1ccc(/C=C2\SC(=O)N(CCC(=O)NCCCn3ccnc3)C2=O)cc1 | 65.3% (active) |
| CN(CCc1ccccn1)C(=O)c1ccc(OC2CCN(Cc3ccccn3)CC2)cc1 | 16% (inactive) |
| Cc1cc(/C=N/n2cnnc2)c(C)n1-c1cccc(C(=O)O)c1 | 26.3% (inactive) |
| Cc1ccc(CC(=O)Nc2ccc(OC(F)F)c(Cl)c2)cc1C | -4.66% (inactive) |
| CCOC(=O)CSc1nnc(NC(=O)C2CC(=O)N(c3ccc(F)cc3)C2)s1 (configuration not stated) | -11.5% (inactive) |
| CN(C)S(=O)(=O)c1cccc(C(=O)OCC(=O)N2CCCC2=O)c1 | -2.45% (inactive) |
| NC(=O)CCN1CCN(S(=O)(=O)/C=C/c2ccccc2)CC1 | 3.87% (inactive) |
| COC(=O)c1ccccc1NC(=O)Cc1ccccc1OC | 0.83% (inactive) |

| Structure (SMILES) | inhibition |
| --- | --- |
| Nn1c(SCc2ccccc2)nnc1C1CCCCC1 | 101% (active) |
| O=C(Oc1ccccc1C(=S)N1CCCCC1)c1cc([N+](=O)[O-])cc([N+](=O)[O-])c1 | 13% (inactive) |
| COC(=O)Cc1ccc(Oc2ncc(C(F)(F)F)cc2Cl)cc1 | 26.3% (inactive) |
| COCCCNc1nc2c(-c3cccc(C)c3)nnn2c2ccc(Cl)cc12 | 9.32% (inactive) |
| O=C(OCC(=O)N1CCCC1)c1ccco1 | 24.9% (inactive) |
| O=C1CN(Cc2ccccc2)S(=O)(=O)c2ccccc21 | -2.75% (inactive) |
| CCOc1ccc(N=Cc2c(O)n(-c3cccc(C)n3)c(=O)c3ccccc23)cc1 | -15.9% (inactive) |
| C=CCc1cccc(/C=N/NC(=O)COc2ccc(-n3cnnn3)cc2)c1O | 19.1% (inactive) |
| CC(=O)Nc1ccc(C(=O)/C=C/c2ccc[nH]2)cc1 | 77.1% (active) |
| COc1ccc(Cn2c(=S)[nH]c3cc(C(=O)N4CCCCC4)ccc3c2=O)cc1 | -3.58% (inactive) |
| COc1ccc2c(c1)CCc1c(C(=O)N3CCc4ccccc4C3)noc1-2 | 26.1% (inactive) |
| COC(=O)c1ccc(C(=O)OC)c(NC(=S)N2CCN(c3ccc(F)cc3)CC2)c1 | -8.17% (inactive) |
| Nc1ccn(C2CC(O)C(CO)O2)c(=O)n1 (configuration not stated) | -2.7% (inactive) |
| Cc1ccc(S(=O)(=O)N2CCC(C)CC2)cc1C(=O)NCc1ccccn1 | 5.07% (inactive) |
| Cc1cc(C)n(-c2nnc(N3CCN(c4ccccc4)CC3)nn2)n1 | 35.7% (active) |
| C/[N+]([O-])=C\c1ccc([N+](=O)[O-])o1 | -7.77% (inactive) |
| Cc1cccc(N=Nc2c(C)[nH]n(-c3ccccc3)c2=O)c1 | -4.8% (inactive) |
| O=C(CNCc1ccc(F)cc1)Nc1ccccc1-c1ccccc1 | -4.12% (inactive) |
| O=C(NCCN1CCOCC1)/C(=C/c1ccc(F)cc1)NC(=O)c1ccccc1 | -6.87% (inactive) |
| CCN(CC)c1ccc2cc(C(N)=O)/c(=N\NC(=O)c3ccncc3)oc2c1 | 24.7% (inactive) |
| Cc1cc(-n2nc(C)cc2C)n2ncc(-c3ccccc3)c2n1 | 63.4% (active) |
| O=C(Oc1ccc(Br)cc1)c1cccnc1 | 22.6% (inactive) |
| CC(C)[C@H](NC(=O)N1CCn2c1nc1ccccc12)C(=O)NCc1ccc2c(c1)OCO2 | 10.7% (inactive) |
